Test results: PubChem BioAssay (NCATS)
Inconclusive results are not listed. Activity calls are given as the source filed them. Unless noted, the call rests on the fitted dose curve.

What was measured:
[1] = Validation screen for inhibitors of Lassa infection (AID 463096)
[2] = Inducers of the Endoplasmic Reticulum Stress Response (ERSR) in human glioma: Validation (AID 504836; active means well fitted curve in the direction sought with a large enough effect)
Outline: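 Stably transfected U87-MG human glioma cells carrying a GRP78-based luminescent sensor were seeded at 1000 cells/well, pin-dosed with compounds and incubated 16 h. Luciferase reagent was then added, and end-point luminescence was read after 10 min at room temperature.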

[3] = qHTS for Inhibitors of the Functional Ribonucleoprotein Complex (vRNP) of Lassa (LASV) Arenavirus: LASV Primary Screen - GLuc reporter signal (AID 1347082; calls by dose curve; tested in HEK293 reporter line; further: series mostly up to about 57 µM; nearly all actives have a fitted effect of over 60% in size)
[4] = qHTS for Inhibitors of the Functional Ribonucleoprotein Complex (vRNP) of Lassa (LASV) Arenavirus: Viability assay - alamar blue signal for LASV Primary Screen (AID 1347083; calls by dose curve; tested in HEK293 reporter line; further: series mostly up to about 57 µM; nearly all actives have a fitted effect of over 80% in size)
[5] = qHTS for Inhibitors of the Functional Ribonucleoprotein Complex (vRNP) of Lymphocytic Choriomeningitis Arenaviruses (LCMV): Viability assay - alamar blue signal for LCMV Primary Screen (AID 1347085; calls by dose curve; tested in HEK293 reporter line; further: series mostly up to about 57 µM; nearly all actives have a fitted effect of over 80% in size)
[6] = biological target: Nucleoprotein (Lymphocytic choriomeningitis virus (strain Armstrong)) (UniProt P09992); assay: qHTS for Inhibitors of the Functional Ribonucleoprotein Complex (vRNP) of Lymphocytic Choriomeningitis Arenaviruses (LCMV): LCMV Primary Screen - GLuc reporter signal (AID 1347086); further: series mostly up to about 57 µM; nearly all actives have a fitted effect of over 70% in size
Nucleoprotein (Lymphocytic choriomeningitis virus (strain Armstrong)), sequence (P09992 whole entry, looked up): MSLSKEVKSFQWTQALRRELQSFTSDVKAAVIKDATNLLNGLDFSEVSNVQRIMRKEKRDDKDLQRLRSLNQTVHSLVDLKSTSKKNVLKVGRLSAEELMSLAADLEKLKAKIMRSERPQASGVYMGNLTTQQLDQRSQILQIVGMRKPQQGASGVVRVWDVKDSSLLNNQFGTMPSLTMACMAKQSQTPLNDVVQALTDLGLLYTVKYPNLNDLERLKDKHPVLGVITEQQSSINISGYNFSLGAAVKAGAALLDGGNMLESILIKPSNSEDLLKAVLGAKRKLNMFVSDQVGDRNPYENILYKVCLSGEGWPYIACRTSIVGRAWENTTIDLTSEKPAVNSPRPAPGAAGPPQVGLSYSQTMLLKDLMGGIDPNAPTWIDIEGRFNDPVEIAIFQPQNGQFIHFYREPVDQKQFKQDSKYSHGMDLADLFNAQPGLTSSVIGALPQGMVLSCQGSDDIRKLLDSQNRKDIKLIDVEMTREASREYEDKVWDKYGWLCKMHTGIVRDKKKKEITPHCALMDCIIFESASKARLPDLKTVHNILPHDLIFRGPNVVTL

Measured: Potency

COc1cccc(OC)c1OCCNCC1COc2ccccc2O1 (configuration not stated)
inactive: all assays above

CC(N)(C(=O)O)c1ccc(C(=O)O)cc1 (configuration not stated)
inactive: all assays above

Cc1ccccc1CNc1ncnc2c1ncn2C1OC(CO)C(O)C1O (configuration not stated)
inactive: all assays above

COc1cc(C(O)CO)ccc1O (configuration not stated)
inactive: all assays above

Oc1cc2c(cc1O)C(c1ccccc1)CNCC2 (configuration not stated)
inactive: all assays above

CC(N)=NCCCC[C@@H](N)C(=O)O
inactive: all assays above

OCC1NCC(O)C(O)C1O (configuration not stated)
inactive: all assays above

CCCCS(=N)(=O)CC[C@H](N)C(=O)O (some centres not stated)
inactive: all assays above

OCC1O[C@H](O)C(Cl)C(O)C1O (some centres not stated)
inactive: all assays above

CCOC(=O)C12CC1/C(=N/O)c1ccccc1O2 (configuration not stated)
inactive: all assays above

Nc1ccc(CCNc2ncnc3c2ncn3C2OC(CO)C(O)C2O)cc1 (configuration not stated)
inactive: all assays above

C=CCN1CCc2c(cc(O)c(O)c2Cl)C(c2ccccc2)C1 (configuration not stated)
inactive: all assays above

CC(C)C[C@H](NC(=O)[C@H](O)[C@H](N)Cc1ccccc1)C(=O)O
inactive: all assays above

CCCN(CCc1ccccc1)C1CCc2c(O)cccc2C1 (configuration not stated)
inactive: all assays above

CNCCC(Oc1ccccc1C)c1ccccc1 (configuration not stated)
inactive: all assays above

O=C(O)[C@H]1NCCC[C@H]1C(=O)O
inactive: all assays above

CC1CCN=C(N)S1 (configuration not stated)
inactive: all assays above

Cn1c(=O)c2c(nc(/C=C/c3cccc(Cl)c3)n2C)n(C)c1=O
inactive: all assays above

CC(=O)/C(C)=N/O
inactive: all assays above

O=C1C2C=CC=CC2=NC(=S)N1CCN1CCC(=C(c2ccc(F)cc2)c2ccc(F)cc2)CC1 (configuration not stated)
inactive: all assays above

CC(=O)N[C@H](C(=O)O)C(C)(C)SN=O
inactive: all assays above

CN1C2CCC1CC(OC(=O)C(O)c1ccccc1)C2 (configuration not stated)
inactive: all assays above

CCCCCC[C@@H]([C@@H](C)O)n1cnc2c(N)ncnc21
inactive: all assays above

C#CCN1C(C)=C(C(=O)OC)C(c2cccc([N+](=O)[O-])c2)C(C(=O)OCC)=C1C (configuration not stated)
inactive: all assays above

COC(=O)C(N)Cc1ccc(Cl)cc1 (configuration not stated)
inactive: all assays above

Cn1cc(C(F)(F)F)nc1-c1ccc(OCC(O)CNCCOc2ccc(O)c(C(N)=O)c2)cc1 (configuration not stated)
inactive: all assays above

O=C(O)[C@@H]1C[C@H](C(=O)O)N1
inactive: all assays above

C=C(C)C1CC=C(C(=O)O)CC1 (configuration not stated)
inactive: all assays above

CC1=C(C(=O)O)N2C(=O)[C@@H](NC(=O)C(N)c3ccccc3)[C@H]2SC1 (some centres not stated)
inactive: all assays above

N=S(=O)(O)Cc1noc2ccccc12
inactive: all assays above

CC1C(=O)N(C)C(=O)c2nc[nH]c21 (configuration not stated)
inactive: all assays above

CCCCCCCCCCCCCCCCCCOC[C@H](COP(=O)([O-])OCC[N+](C)(C)C)OC
inactive: all assays above
